Results from the supplement of paper PMC8728848.
Many of the other results were omitted from the sample, so the strongest signals are more common in it than they were.

What was measured:
Assay in all cases: glycan array binding signal (z-score within array); higher = stronger binding
Settings in all cases: glycan notation: IUPAC condensed, linker removed
[1] = target: Fuc(a1-2)Gal(b1-3)GalNAc(b1-3)Gal
In short: (§1)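 The Consortium for Functional Glycomics database supplied 3228 glycan arrays, of which those lacking an available protein sequence were dropped. The binding signal, a within-array Z-score, was averaged across arrays of the same protein sequence and across linkers. Negative scores can be read as non-binding.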

[2] = target: Fuc(a1-2)Gal(b1-3)[Fuc(a1-4)]GlcNAc(b1-3)[Fuc(a1-3)[Gal(b1-4)]GlcNAc(b1-6)]Gal(b1-4)Glc
In short: as §1

[3] = target: Fuc(a1-2)Gal(b1-4)GlcNAc(b1-2)Man
In short: as §1

[4] = target: Fuc(a1-2)Gal(b1-4)[Fuc(a1-3)]GlcNAc(b1-3)GalNAc
In short: as §1

[5] = target: Fuc(a1-2)Gal(b1-4)[Fuc(a1-3)]GlcNAc(b1-3)[Neu5Ac(a2-6)Gal(b1-4)GlcNAc(b1-6)]Gal(b1-4)Glc
In short: as §1

[6] = target: Fuc(a1-2)[Gal(a1-3)]Gal(b1-4)Glc
In short: as §1

[7] = target: Fuc(a1-2)[Gal(a1-3)]Gal(b1-4)[Fuc(a1-3)]GlcNAc
In short: as §1

[8] = target: Fuc(a1-2)[Gal(a1-4)]Gal(b1-4)GlcNAc
In short: as §1

[9] = target: Fuc(a1-2)[GalNAc(a1-4)]Gal(b1-4)GlcNAc
In short: as §1

[10] = target: Fuc(a1-3)[Gal(b1-4)]GlcNAc
In short: as §1

[11] = target: Fuc(a1-3)[Gal(b1-4)]GlcNAc(b1-2)Man
In short: as §1

[12] = target: Fuc(a1-3)[Gal(b1-4)]GlcNAc(b1-3)Gal(b1-4)[Fuc(a1-3)]GlcNAc(b1-3)Gal(b1-4)[Fuc(a1-3)]GlcNAc
In short: as §1

[13] = target: Fuc(a1-3)[Gal3S(b1-4)]GlcNAc
In short: as §1

[14] = target: Gal(a1-3)Gal(b1-3)GlcNAc(b1-6)GalNAc
In short: as §1

[15] = target: Gal(a1-3)Gal(b1-4)GlcNAc(b1-2)Man
In short: as §1

[16] = target: Gal(a1-3)Gal(b1-4)GlcNAc(b1-2)Man(a1-3)[Gal(a1-3)Gal(b1-4)GlcNAc(b1-2)Man(a1-6)]Man(b1-4)GlcNAc(b1-4)GlcNAc
In short: as §1

[17] = target: Gal(a1-3)Gal(b1-4)GlcNAc(b1-3)GalNAc
In short: as §1

[18] = target: Gal(a1-3)[Gal(a1-4)]Gal(b1-4)GlcNAc
In short: as §1

[19] = target: Gal(a1-4)Gal(b1-3)GlcNAc(b1-2)Man(a1-3)[Gal(a1-4)Gal(b1-3)GlcNAc(b1-2)Man(a1-6)]Man(b1-4)GlcNAc(b1-4)GlcNAc
In short: as §1

[20] = target: Gal(a1-4)Gal(b1-4)Glc
In short: as §1

[21] = target: Gal(a1-4)Gal(b1-4)GlcNAc
In short: as §1

[22] = target: Gal(a1-4)Gal(b1-4)GlcNAc(b1-2)Man(a1-3)[Gal(a1-4)Gal(b1-4)GlcNAc(b1-2)Man(a1-6)]Man(b1-4)GlcNAc(b1-4)GlcNAc
In short: as §1

[23] = target: Gal(a1-4)GlcNAc
In short: as §1

[24] = target: Gal(a1-6)Glc
In short: as §1

[25] = target: Gal(b1-2)Gal
In short: as §1

[26] = target: Gal(b1-3)GalNAc(a1-3)[Fuc(a1-2)]Gal(b1-4)GlcNAc
In short: as §1

B1: Epa13 (Candida glabrata) (protein)
chain: MGSSHHHHHHSSGLVPRGSHMASDSSENGYAHGCSPSIRAKLKPGLSMEIYSYALRPTDDHCWDSAYLDPMFPRTGYLTHKLLGKAEGIIGPLNFLAKNPACIPAVSTLPLAFHFPKPFTITNFTMLLYGYLSPKKTGKYTFKLLADDLLLMNFGADNAFDCCSHDATKDNIGEYVAYSVWPGVNKNVTVYLESGIYYPLRLFFNNRDAIAQLDFAYYFNDSPIRQTDFSGMFFSIPDSVKCPANI
**Q.** How did the “glycan array binding signal (z-score)” value [1] turn out when B1 was run?
**A.** 0.112

**Q.** And the “glycan array binding signal (z-score)” value [2]?
**A.** -0.604

**Q.** What about the “glycan array binding signal (z-score)” value [3] of the same binder?
**A.** 0.385

**Q.** What about the “glycan array binding signal (z-score)” value [4] of the same binder?
**A.** 2.14

**Q.** And the “glycan array binding signal (z-score)” value [5]?
**A.** -0.526

**Q.** And the “glycan array binding signal (z-score)” value [6]?
**A.** -0.047

**Q.** What about the “glycan array binding signal (z-score)” value [7] of the same binder?
**A.** 0.02

**Q.** What about the “glycan array binding signal (z-score)” value [8] of the same binder?
**A.** 9.27

**Q.** What about the “glycan array binding signal (z-score)” value [9] of the same binder?
**A.** -0.453

**Q.** And the “glycan array binding signal (z-score)” value [10]?
**A.** -0.454

**Q.** What about the “glycan array binding signal (z-score)” value [11] of the same binder?
**A.** -0.124

**Q.** And the “glycan array binding signal (z-score)” value [12]?
**A.** -0.429

**Q.** And the “glycan array binding signal (z-score)” value [13]?
**A.** -0.351

**Q.** What about the “glycan array binding signal (z-score)” value [14] of the same binder?
**A.** 1.13

**Q.** What about the “glycan array binding signal (z-score)” value [15] of the same binder?
**A.** 0.125

**Q.** And the “glycan array binding signal (z-score)” value [16]?
**A.** 4.93

**Q.** What about the “glycan array binding signal (z-score)” value [17] of the same binder?
**A.** 0.561

**Q.** And the “glycan array binding signal (z-score)” value [18]?
**A.** 1.47

**Q.** And the “glycan array binding signal (z-score)” value [19]?
**A.** 4.04

**Q.** And the “glycan array binding signal (z-score)” value [20]?
**A.** 3.52

**Q.** And the “glycan array binding signal (z-score)” value [21]?
**A.** 4.15

**Q.** What about the “glycan array binding signal (z-score)” value [22] of the same binder?
**A.** 5.18

**Q.** And the “glycan array binding signal (z-score)” value [23]?
**A.** 7.08

**Q.** What about the “glycan array binding signal (z-score)” value [24] of the same binder?
**A.** 13.2

**Q.** And the “glycan array binding signal (z-score)” value [25]?
**A.** 4.04

**Q.** What about the “glycan array binding signal (z-score)” value [26] of the same binder?
**A.** -0.314
